Screening data: PubChem BioAssay, National Center for Advancing Translational Sciences (NCATS)
SMN2 splice enh – enhancers of SMN2 splice variant expression | Potency, µM (top dose mostly 46.1 µM), hits mostly activators | AID 1458 | 2.8% of 210,000 active | HEK293 SMN2-luciferase splicing reporter, luminescence, 30-36 h; note: nearly all actives have a fitted effect of over 55% in size
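HEK293 cells carry an SMN2 […]–luciferase reporter in which exon 7 inclusion puts luciferase in frame. Cells were plated 10-12 h before compound addition, then incubated 30-36 h at 37C. ONE-Glo luminescence was read; sodium butyrate at 4.5 mM final served as control.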
ELG1 genotox – inducers of genotoxicity in HEK293T ELG1-luciferase cells | Potency, µM (series often up to 46 µM), most hits filed as activators | AID 504466 | 1.3% of 330,000 active | HEK293T ELG1-luciferase reporter, luminescence, 16 h; note: nearly all actives have a fitted effect of over 60% in size
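16 hr compound incubation (37 °C, 5% CO2) of HEK293T cells carrying luciferase-tagged ELG1; luciferase then measured by ONE-Glo luminescence after 30 min at RT.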
ELG1 DNA repair – inhibitors of ELG1-dependent DNA repair in HEK293T cells; Potency, µM (titrated, usually from 46.1 µM), actives largely listed as inhibitors; HEK293T ELG1-luciferase reporter, luminescence, 16 h; DNA damage induced by 5-fluorouridine; 2.3% of 330,000 active; note: nearly all actives have a fitted effect of over 55% in size
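Overnight (16 hr) co-exposure of 2,000 cells/well to 5-fluorouridine and compound at 37 °C preceded detection. Luciferase was quantified via ONE-Glo luminescence; loss of signal denotes inhibition.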
FLuc modulator – counter-screen for miR-21 project: firefly luciferase inhibitors or activators; 6.9% of 360,000 active; P08659; Potency, µM (highest dose often 57.5 µM), most hits filed as inhibitors; purified FLuc, Km substrates, luminescence inhibition; AID 588342; note: nearly all actives have a fitted effect of over 55% in size
Target sequence (P08659 whole entry, looked up): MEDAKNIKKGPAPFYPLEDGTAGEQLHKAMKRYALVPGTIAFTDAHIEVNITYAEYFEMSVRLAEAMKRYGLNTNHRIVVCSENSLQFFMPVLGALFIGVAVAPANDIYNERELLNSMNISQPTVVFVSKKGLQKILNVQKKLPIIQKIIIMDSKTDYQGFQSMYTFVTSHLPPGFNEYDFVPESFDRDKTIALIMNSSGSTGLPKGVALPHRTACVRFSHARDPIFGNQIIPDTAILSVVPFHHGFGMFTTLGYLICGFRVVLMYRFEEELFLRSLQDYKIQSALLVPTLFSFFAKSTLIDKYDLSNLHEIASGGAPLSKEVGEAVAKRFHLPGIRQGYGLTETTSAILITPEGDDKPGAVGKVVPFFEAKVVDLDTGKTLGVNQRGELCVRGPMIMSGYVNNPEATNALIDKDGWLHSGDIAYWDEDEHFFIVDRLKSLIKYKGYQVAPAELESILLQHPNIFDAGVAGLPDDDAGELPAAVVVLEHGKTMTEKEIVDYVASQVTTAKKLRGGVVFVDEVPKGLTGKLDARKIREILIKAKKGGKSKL
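Biochemical qHTS of compounds, final roughly 60 µM downward over six points, against 10 nM purified firefly luciferase using Km concentrations of substrates (10 uM D-luciferin, 10 uM ATP) in Tris acetate pH 7.5 buffer; luminescence output.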
Rab9 prom act – activates the Rab9 promoter | Huh7 Rab9 promoter-luciferase reporter, luminescence, 24 h | Potency, µM (doses to about 9.22 µM), most hits filed as activators | 2.8% of 320,000 active; note: nearly all actives have a fitted effect of over 60% in size
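Stable Rab9-luc Huh7, 1500 cells/well, 2 h settle; cmpd in DMSO, 24 h, 37 °C/5% CO2; luciferase reagent 10 min RT; luminescence.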
NPC1 promoter act – NPC1 promoter activation. Potency, µM (titrated, usually from 9.22 µM), hits mostly activators. 2.4% of 320,000 active. Huh7 NPC1 promoter luciferase reporter, 24 h; note: nearly all actives have a fitted effect of over 60% in size
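In 1536-well qHTS, Huh7 cells harboring an NPC1 promoter–luciferase construct received compound for 24 h; activation was quantified by luminescence following luciferase reagent addition.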
Hits are given with their value; i = inactive; ? = inconclusive; nt = no result shown; [ ] = another dose, or the depositor's remark. The list is not random: actives were taken first. Their share in the collection is about 9.3%. Calls come from the whole dose curve; as a rule, active = well fitted curve in the direction sought with a large enough effect; inconclusive = small, poorly fitted or top-dose-only effect, or another doubt; inactive = no such curve, though single readings can be large; an effect the other way counts as inactive or inconclusive.

SMILES	SMN2 splice enh	ELG1 genotox	ELG1 DNA repair	FLuc modulator	Rab9 prom act	NPC1 promoter act
O=C(CSc1nnc(CNC(=O)c2ccco2)o1)c1ccccc1	i	i	i	i	i	i
Cc1csc2nc(-c3cccc(NC(=O)c4c(F)cccc4F)c3)cn12	nt	nt	nt	21µM	nt	nt
O=C(NCCc1ccccc1)C1CCN(C(=O)c2ccc(F)cc2)CC1	nt	i	i	i	i	i
COc1ccc(CCC(=O)N2c3ccccc3CC2C)cc1 (stereo unspecified)	i	?	?	?	i	i
CCc1ccc2c(c1)C(=O)c1ccccc1C2=O	15.8µM	?	?	6.01µM	?	?
CCOC(=O)c1c(-c2ccccc2)oc2ccc(N(C(C)=O)S(=O)(=O)c3ccccc3)cc12	i	nt	nt	i	nt	nt
N#C/C(=C\c1cn[nH]c1-c1ccc(Cl)cc1)C(=O)NC1CC1	i	i	?	i	i	i
CCCCOc1ccc(CNC(=O)c2ccc(-c3nc(CN4CCc5ccccc54)c(C)o3)cc2)cc1	nt	nt	nt	i	nt	nt
CC(=O)Nc1ccc(-c2cc(N)n(-c3ccccc3)n2)cc1	nt	?	?	9.53µM	3.16µM	2.24µM
Cc1ccc(C(=O)NC(=S)Nc2cccnc2Cl)cc1	nt	?	?	12µM	2.8µM	2.5µM
CCn1c(C)cc(C(=O)CN2C(=O)c3ccccc3S2(=O)=O)c1C	nt	i	?	nt	?	?
COc1cccc(NC(=O)Nc2ccc(CC(=O)O)cc2)c1	i	i	i	19µM	i	i
COC(CNC(=O)CSCc1nc(-c2ccc(SC)cc2)oc1C)OC	i	i	?	?	i	i
CC1CN/C(=C\C(=O)c2ccccc2)C(=O)N1 (stereo unspecified)	10µM	?	?	12µM	4µM	2.8µM
Cc1ccc(Cl)cc1NC(=O)c1csnn1	nt	nt	nt	i	nt	nt
Cc1cc(OCc2cc(C(=O)N(C)C3CCOC3)no2)cc(C)c1Cl (stereo unspecified)	nt	?	?	6µM	1.8µM	3.2µM
COC(=O)C1=C(O)CSC1=Nc1ccccc1	i	i	i	i	i	i
COC(=O)c1ccccc1NC(=O)c1noc2c1CCCC2	i	i	?	17µM	i	i
Cc1ccc(NC(=S)Nc2cccc3cnccc23)c(C)c1	i	i	20.6µM	i	i	i
COc1ccc(N2C(=O)CC(Sc3nc4ccccc4s3)C2=O)cc1OC (stereo unspecified)	nt	i	i	i	i	i
O=C1Nc2ccccc2S/C1=C/NCc1ccccc1Cl	i	i	i	19µM	i	i
O=C(N1CCOCC1)N1CCN(c2nc(-c3ccc(F)cc3)cs2)CC1	i	i	i	11µM	i	i
CC(=O)Nc1sc(N/N=C\c2ccc(O)cc2)nc1-c1cccs1	nt	?	?	12µM	i	i
CCN1CCN(CC(=O)N2N=C(c3cccs3)CC2c2ccc(OC)c(OC)c2)C(=O)C1=O (stereo unspecified)	i	i	i	i	i	i
CCOC(=O)C/C(=N\Nc1ncnc2ccccc12)c1ccccc1	nt	i	i	?	?	i
SMILES	SMN2 splice enh	ELG1 genotox	ELG1 DNA repair	FLuc modulator	Rab9 prom act	NPC1 promoter act
O=C(Cc1ccccc1)Nc1nc(-c2ccc(F)c(F)c2)cs1	nt	i	i	?	i	i
CC(C)Oc1cc(O)c2c(=O)c(-c3ccc(O)cc3)coc2c1	7.1µM	16µM	?	5.4µM	1.4µM	0.89µM
O=C(N/N=C/c1cccnc1)c1ccc(F)cc1	nt	i	?	13µM	?	i
O=C1CN(C(=O)c2ccc(F)cc2)c2ccccc2N1	nt	i	i	i	i	i
O=C(Nc1ccc(Cl)cc1Cl)c1cc2ccccc2o1	nt	?	?	0.95µM	1.6µM	1.4µM
O=C(Cn1c(SCc2ccc(F)cc2)nc2cccnc21)Nc1ccccc1F	nt	nt	nt	9.5µM	nt	nt
Cc1nnc(NC(=O)c2ccc(S(=O)(=O)C(F)F)cc2)s1	nt	?	?	5.4µM	2.2µM	?
S=C(Nc1cccc(Cl)c1)NC1CCCCC1	i	i	i	?	i	i
Cc1ccc(C)c(NC(=O)CCc2nnc3ccc(N4CCCCC4)nn23)c1	nt	i	i	i	i	i
O=C(CSC(=S)N1CCSCC1)c1ccccc1	13µM	?	?	4.3µM	1.3µM	1.3µM
O=C(O)c1ccc(/C=N/Nc2ccc(F)cc2F)cc1	1.8µM	?	?	0.54µM	0.11µM	0.32µM
Cc1ccc(Cn2cc(/C=N/Nc3ccc([N+](=O)[O-])cn3)c3ccccc32)cc1	i	i	i	i	i	i
O=C(Oc1ccc(F)cc1)c1ccc2c(=O)n3c(nc2c1)CCC3	nt	i	i	12µM	i	i
COc1cccc(-c2ccc3ncnc(NCc4ccc5c(c4)OCO5)c3c2)c1	nt	i	8.2µM	i	i	i
O=C(COc1ccccc1[N+](=O)[O-])Nc1ccc(N2CCN(C(=O)c3cccs3)CC2)cc1	nt	i	18µM	i	i	i
Clc1c(CSc2nc3ccccc3o2)nc2sccn12	10µM	5.8µM	?	9.53µM	2µM	1.58µM
O=C1CCC/C1=C/Nc1ccc2c(c1)OCO2	?	i	?	17µM	?	i
O=C(/C=C/c1ccncc1)c1cc(Cl)ccc1O	nt	i	i	i	i[1.84 µM]	i
CCOCC(=O)Nc1ccc(-c2cn3c(C)csc3n2)cc1	nt	nt	nt	17µM	nt	nt
CCn1cc(C(=O)OCC(=O)c2cc(C)n(-c3ccccc3F)c2C)c(=O)c2ccc(C)nc21	i	i	?	?	i	i
N/C(=N\OC(=O)COc1ccc(Cl)cc1)c1ccc(Cl)cc1	i	i	i	i	i	i
O=C(NNC(=O)c1cc(Cl)ccc1O)c1cccs1	nt	i	?	21.3µM	i	i
COC(=O)c1[nH]c2cc(OC)ccc2c1NC(=O)CN1CCOCC1	i	i	i	i	i	i
O=C(CSc1ccc2c(c1)OCCO2)NC(=O)NC1CCCC1	i	i	0.73µM	i	i	i
N#Cc1ccc(NC(=O)c2cc(-c3cccc(Cl)c3)on2)cc1	i	nt	nt	i	nt	nt
SMILES	SMN2 splice enh	ELG1 genotox	ELG1 DNA repair	FLuc modulator	Rab9 prom act	NPC1 promoter act
CCS(=O)(=O)N1CCc2cc(C(=O)NCc3ccccc3)ccc21	nt	nt	nt	i	nt	nt
CSc1ccccc1NC(=O)COc1ccc(Cl)cc1	i	i	?	?	i	i
Cc1cc(C(=O)O)n(C(C)(C)C)n1	nt	i	i	i	i	i
COc1ccc(C(=O)/C=C/c2ccc(OC)cc2OC)c(O)c1	nt	?	?	3µM	?	?
C/C(=N\NC(=O)c1ccccc1O)c1ccc(Br)s1	1.6µM	i	?	3.8µM	?	?
O=C(O)Cc1sc(N/N=C\c2ccccc2)nc1-c1ccccc1	i	i	i	23.9µM	i	i
Cc1cc(NC(=O)Nc2ccc(Cl)cc2)no1	nt	i	?	?	i	i
O=C(NNC(=O)C1CCN(C(=O)Nc2ccccc2)CC1)c1ccc([N+](=O)[O-])cc1	nt	i	i	i	i	i
COc1ccc2oc(=O)c(-c3csc(-c4ccc(Br)cc4)n3)cc2c1	nt	nt	nt	i	nt	nt
